Reference: PMC12529666, “Dysregulation of AGO2-miRNA dynamics underlies the AGO2-associated Lessel–Kreienkamp syndrome”

Experiments:
Assay in all cases: RNA Bind-n-Seq (nitrocellulose filter binding and sequencing); miR-122 guide loaded in AGO2; 60 min incubation; 30 mM Tris pH 8.0, 100 mM potassium acetate, 2 mM magnesium acetate, 0.5 mM TCEP, 0.005% NP-40, 0.01 mg/ml yeast tRNA; 3 nM AGO2-miR-122, 100 nM RNA library; 60; high values mean tight binding
Conditions in all cases: protein: recombinant; tags: His6 (N-terminal, pFastBac HTA)
AGO2 L192P = AGO2 L192P (Homo sapiens, UniProt Q9UKV8 1-859, L192P;S387D;S824A;S828D;S831D;S834A)
Procedure, shortened: (§1)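 His-tagged AGO2 was expressed in Sf9 insect cells by baculovirus, loaded with a synthetic guide RNA, and purified by Ni-NTA and a biotinylated capture oligo. Bound RNA was extracted, reverse-transcribed, barcode-amplified and Illumina-sequenced. Fold enrichment is each sequence's read fraction divided by its input-library read fraction.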

AGO2 A367P = AGO2 A367P (Homo sapiens, UniProt Q9UKV8 1-859, A367P;S387D;S824A;S828D;S831D;S834A)
Procedure, shortened: as §1

AGO2 T357M = AGO2 T357M (Homo sapiens, UniProt Q9UKV8 1-859, T357M;S387D;S824A;S828D;S831D;S834A)
Procedure, shortened: as §1

AGO2 F182del = AGO2 F182del (Homo sapiens, UniProt Q9UKV8 1-859, S387D;S824A;S828D;S831D;S834A;del182-182)
Procedure, shortened: as §1

AGO2 L192P, sequence (Q9UKV8 whole entry L192P/S387D/S824A/S828D/S831D/S834A): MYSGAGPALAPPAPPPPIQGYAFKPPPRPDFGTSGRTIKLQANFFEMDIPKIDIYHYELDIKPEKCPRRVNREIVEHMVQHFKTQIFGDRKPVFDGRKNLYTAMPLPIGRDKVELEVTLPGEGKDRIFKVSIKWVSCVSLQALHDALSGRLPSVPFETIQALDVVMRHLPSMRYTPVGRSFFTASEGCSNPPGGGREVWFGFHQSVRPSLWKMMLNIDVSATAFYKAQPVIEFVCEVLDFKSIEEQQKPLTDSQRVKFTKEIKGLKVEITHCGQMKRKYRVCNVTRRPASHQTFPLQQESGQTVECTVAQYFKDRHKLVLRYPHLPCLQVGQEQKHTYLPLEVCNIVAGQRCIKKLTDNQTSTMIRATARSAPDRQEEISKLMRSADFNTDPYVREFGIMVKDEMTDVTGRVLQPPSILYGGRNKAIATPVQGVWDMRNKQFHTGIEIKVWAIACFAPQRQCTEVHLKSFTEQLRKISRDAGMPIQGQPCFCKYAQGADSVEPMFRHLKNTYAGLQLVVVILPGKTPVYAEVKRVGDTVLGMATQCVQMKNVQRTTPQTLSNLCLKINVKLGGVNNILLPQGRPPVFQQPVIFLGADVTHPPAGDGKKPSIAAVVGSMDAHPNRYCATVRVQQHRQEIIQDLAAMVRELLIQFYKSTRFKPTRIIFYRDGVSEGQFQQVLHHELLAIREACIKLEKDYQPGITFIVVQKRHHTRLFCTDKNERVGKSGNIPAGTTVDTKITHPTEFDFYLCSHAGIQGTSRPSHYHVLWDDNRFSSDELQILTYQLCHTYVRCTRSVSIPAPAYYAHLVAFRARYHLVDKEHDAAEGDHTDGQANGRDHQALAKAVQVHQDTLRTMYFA
AGO2 T357M, sequence (Q9UKV8 whole entry T357M/S387D/S824A/S828D/S831D/S834A): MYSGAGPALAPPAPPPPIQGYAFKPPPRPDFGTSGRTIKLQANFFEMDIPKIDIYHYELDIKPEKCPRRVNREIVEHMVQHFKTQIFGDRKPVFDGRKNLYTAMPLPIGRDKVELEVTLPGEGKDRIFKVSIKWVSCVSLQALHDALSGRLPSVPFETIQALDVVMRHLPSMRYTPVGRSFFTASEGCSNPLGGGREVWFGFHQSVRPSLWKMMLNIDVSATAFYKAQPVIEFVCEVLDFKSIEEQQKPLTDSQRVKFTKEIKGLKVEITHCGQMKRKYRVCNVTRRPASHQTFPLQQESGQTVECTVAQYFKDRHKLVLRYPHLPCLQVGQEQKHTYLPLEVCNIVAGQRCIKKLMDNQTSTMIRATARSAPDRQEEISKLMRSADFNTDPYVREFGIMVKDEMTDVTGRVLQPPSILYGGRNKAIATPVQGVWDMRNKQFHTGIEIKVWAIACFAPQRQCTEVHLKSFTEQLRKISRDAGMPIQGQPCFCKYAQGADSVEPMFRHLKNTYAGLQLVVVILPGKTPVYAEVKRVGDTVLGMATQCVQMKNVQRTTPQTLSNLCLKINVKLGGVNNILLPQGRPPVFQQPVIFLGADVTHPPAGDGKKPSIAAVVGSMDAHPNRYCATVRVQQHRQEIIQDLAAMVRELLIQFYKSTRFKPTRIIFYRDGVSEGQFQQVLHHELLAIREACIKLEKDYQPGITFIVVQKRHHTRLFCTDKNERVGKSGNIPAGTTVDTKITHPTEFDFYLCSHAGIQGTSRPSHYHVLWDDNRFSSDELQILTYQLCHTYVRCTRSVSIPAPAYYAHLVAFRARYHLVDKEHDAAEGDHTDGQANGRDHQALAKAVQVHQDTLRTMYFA
AGO2 A367P, sequence (Q9UKV8 whole entry A367P/S387D/S824A/S828D/S831D/S834A): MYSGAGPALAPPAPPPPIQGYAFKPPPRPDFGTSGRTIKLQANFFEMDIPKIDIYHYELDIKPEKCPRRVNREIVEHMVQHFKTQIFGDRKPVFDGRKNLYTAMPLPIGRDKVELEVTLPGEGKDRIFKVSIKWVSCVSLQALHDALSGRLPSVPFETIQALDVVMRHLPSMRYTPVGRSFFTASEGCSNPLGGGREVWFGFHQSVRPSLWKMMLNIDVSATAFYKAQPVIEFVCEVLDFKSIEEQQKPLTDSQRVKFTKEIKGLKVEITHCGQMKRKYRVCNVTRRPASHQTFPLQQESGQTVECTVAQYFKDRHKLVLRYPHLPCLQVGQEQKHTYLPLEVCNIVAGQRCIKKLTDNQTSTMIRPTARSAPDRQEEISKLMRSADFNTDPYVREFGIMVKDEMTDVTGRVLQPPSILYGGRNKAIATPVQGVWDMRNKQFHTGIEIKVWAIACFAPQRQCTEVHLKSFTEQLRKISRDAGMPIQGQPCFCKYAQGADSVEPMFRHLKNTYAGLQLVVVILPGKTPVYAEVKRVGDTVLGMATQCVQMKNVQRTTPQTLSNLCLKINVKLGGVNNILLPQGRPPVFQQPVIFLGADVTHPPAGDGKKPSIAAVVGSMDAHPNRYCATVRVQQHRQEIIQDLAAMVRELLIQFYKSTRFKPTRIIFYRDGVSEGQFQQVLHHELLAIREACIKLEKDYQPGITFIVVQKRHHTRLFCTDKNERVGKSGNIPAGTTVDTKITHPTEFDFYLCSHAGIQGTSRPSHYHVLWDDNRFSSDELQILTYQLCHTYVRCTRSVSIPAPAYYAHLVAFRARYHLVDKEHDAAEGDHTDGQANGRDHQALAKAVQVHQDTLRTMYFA
AGO2 F182del, sequence (Q9UKV8 other isoform, or with tags, fused parts or gaps S387D;S824A;S828D;S831D;S834A;del182-182): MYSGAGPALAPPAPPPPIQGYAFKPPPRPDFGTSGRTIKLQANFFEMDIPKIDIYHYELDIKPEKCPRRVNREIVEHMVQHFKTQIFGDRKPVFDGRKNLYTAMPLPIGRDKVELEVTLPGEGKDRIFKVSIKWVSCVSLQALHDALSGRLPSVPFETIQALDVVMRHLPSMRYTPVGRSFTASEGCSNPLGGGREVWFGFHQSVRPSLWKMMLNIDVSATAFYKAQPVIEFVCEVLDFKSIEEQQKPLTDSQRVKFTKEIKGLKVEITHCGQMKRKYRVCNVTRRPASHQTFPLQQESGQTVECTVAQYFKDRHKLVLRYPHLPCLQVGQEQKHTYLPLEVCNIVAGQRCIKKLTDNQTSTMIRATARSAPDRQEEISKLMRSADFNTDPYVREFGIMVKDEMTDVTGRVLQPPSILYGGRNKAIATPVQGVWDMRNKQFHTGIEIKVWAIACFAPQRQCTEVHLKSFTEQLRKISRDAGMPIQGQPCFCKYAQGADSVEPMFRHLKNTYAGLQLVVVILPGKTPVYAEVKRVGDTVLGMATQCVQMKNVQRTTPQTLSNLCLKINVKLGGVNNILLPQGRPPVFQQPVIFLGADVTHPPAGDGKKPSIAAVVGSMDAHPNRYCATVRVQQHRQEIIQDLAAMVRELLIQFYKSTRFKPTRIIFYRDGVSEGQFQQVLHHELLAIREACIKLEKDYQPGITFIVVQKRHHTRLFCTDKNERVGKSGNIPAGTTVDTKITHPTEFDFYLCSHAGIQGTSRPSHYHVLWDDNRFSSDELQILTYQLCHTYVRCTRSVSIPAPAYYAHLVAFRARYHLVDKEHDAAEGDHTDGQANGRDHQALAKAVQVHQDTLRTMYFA

Binder | binding signal (AGO2 L192P) | binding signal (AGO2 A367P) | binding signal (AGO2 T357M) | binding signal (AGO2 F182del)
ATGCCCTA (ssRNA, constant regions annealed to DNA blockers; guide miR-122 5' phosphate) RNA 1: GAGUUCUACAGUCCGACGAUCCCAACAUGCCCUACACCUGGAAUUCUCGGGUGCCAA RNA 2: UGGAGUGUGACAAUGGUGUUUG DNA 1: GATCGTCGGACTGTAGAACTC DNA 2: TTGGCACCCGAGAATTCCA | 0.457 fold enrichment over input | 0.166 fold enrichment over input | 0.544 fold enrichment over input | –
ATACCCTG (ssRNA, constant regions annealed to DNA blockers; guide miR-122 5' phosphate) RNA 1: GAGUUCUACAGUCCGACGAUCCCAACAUACCCUGCACCUGGAAUUCUCGGGUGCCAA RNA 2: UGGAGUGUGACAAUGGUGUUUG DNA 1: GATCGTCGGACTGTAGAACTC DNA 2: TTGGCACCCGAGAATTCCA | 0.364 fold enrichment over input | 0.126 fold enrichment over input | 0.522 fold enrichment over input | –
ATACTTTG (ssRNA, constant regions annealed to DNA blockers; guide miR-122 5' phosphate) RNA 1: GAGUUCUACAGUCCGACGAUCCCAACAUACUUUGCACCUGGAAUUCUCGGGUGCCAA RNA 2: UGGAGUGUGACAAUGGUGUUUG DNA 1: GATCGTCGGACTGTAGAACTC DNA 2: TTGGCACCCGAGAATTCCA | 0.38 fold enrichment over input | 0.138 fold enrichment over input | 0.553 fold enrichment over input | –
ATGCTTCG (ssRNA, constant regions annealed to DNA blockers; guide miR-122 5' phosphate) RNA 1: GAGUUCUACAGUCCGACGAUCCCAACAUGCUUCGCACCUGGAAUUCUCGGGUGCCAA RNA 2: UGGAGUGUGACAAUGGUGUUUG DNA 1: GATCGTCGGACTGTAGAACTC DNA 2: TTGGCACCCGAGAATTCCA | 0.336 fold enrichment over input | 0.127 fold enrichment over input | 0.474 fold enrichment over input | –
ACGCCTCG (ssRNA, constant regions annealed to DNA blockers; guide miR-122 5' phosphate) RNA 1: GAGUUCUACAGUCCGACGAUCCCAACACGCCUCGCACCUGGAAUUCUCGGGUGCCAA RNA 2: UGGAGUGUGACAAUGGUGUUUG DNA 1: GATCGTCGGACTGTAGAACTC DNA 2: TTGGCACCCGAGAATTCCA | 0.351 fold enrichment over input | 0.15 fold enrichment over input | 0.48 fold enrichment over input | –
ATGCCTTG (ssRNA, constant regions annealed to DNA blockers; guide miR-122 5' phosphate) RNA 1: GAGUUCUACAGUCCGACGAUCCCAACAUGCCUUGCACCUGGAAUUCUCGGGUGCCAA RNA 2: UGGAGUGUGACAAUGGUGUUUG DNA 1: GATCGTCGGACTGTAGAACTC DNA 2: TTGGCACCCGAGAATTCCA | 0.356 fold enrichment over input | 0.131 fold enrichment over input | 0.51 fold enrichment over input | –
ACGCTTCG (ssRNA, constant regions annealed to DNA blockers; guide miR-122 5' phosphate) RNA 1: GAGUUCUACAGUCCGACGAUCCCAACACGCUUCGCACCUGGAAUUCUCGGGUGCCAA RNA 2: UGGAGUGUGACAAUGGUGUUUG DNA 1: GATCGTCGGACTGTAGAACTC DNA 2: TTGGCACCCGAGAATTCCA | 0.346 fold enrichment over input | 0.139 fold enrichment over input | 0.445 fold enrichment over input | –
GCATTTCG (ssRNA, constant regions annealed to DNA blockers; guide miR-122 5' phosphate) RNA 1: GAGUUCUACAGUCCGACGAUCCCAACGCAUUUCGCACCUGGAAUUCUCGGGUGCCAA RNA 2: UGGAGUGUGACAAUGGUGUUUG DNA 1: GATCGTCGGACTGTAGAACTC DNA 2: TTGGCACCCGAGAATTCCA | 0.358 fold enrichment over input | 0.127 fold enrichment over input | 0.486 fold enrichment over input | –
ACATCTTA (ssRNA, constant regions annealed to DNA blockers; guide miR-122 5' phosphate) RNA 1: GAGUUCUACAGUCCGACGAUCCCAACACAUCUUACACCUGGAAUUCUCGGGUGCCAA RNA 2: UGGAGUGUGACAAUGGUGUUUG DNA 1: GATCGTCGGACTGTAGAACTC DNA 2: TTGGCACCCGAGAATTCCA | 0.519 fold enrichment over input | 0.197 fold enrichment over input | 0.562 fold enrichment over input | 0.33 fold enrichment over input
ATGTTTCG (ssRNA, constant regions annealed to DNA blockers; guide miR-122 5' phosphate) RNA 1: GAGUUCUACAGUCCGACGAUCCCAACAUGUUUCGCACCUGGAAUUCUCGGGUGCCAA RNA 2: UGGAGUGUGACAAUGGUGUUUG DNA 1: GATCGTCGGACTGTAGAACTC DNA 2: TTGGCACCCGAGAATTCCA | 0.353 fold enrichment over input | 0.123 fold enrichment over input | 0.462 fold enrichment over input | –
GCGCTTTG (ssRNA, constant regions annealed to DNA blockers; guide miR-122 5' phosphate) RNA 1: GAGUUCUACAGUCCGACGAUCCCAACGCGCUUUGCACCUGGAAUUCUCGGGUGCCAA RNA 2: UGGAGUGUGACAAUGGUGUUUG DNA 1: GATCGTCGGACTGTAGAACTC DNA 2: TTGGCACCCGAGAATTCCA | 0.333 fold enrichment over input | 0.137 fold enrichment over input | 0.462 fold enrichment over input | –
